# In all, about 2,300 compounds went through this assay and about 1,400 (61%) were called active. Roughly 29% stayed inconclusive and do not appear here. Calls come from the whole dose curve; as a rule, active = well fitted inhibition curve with a large enough effect; inconclusive = small, poorly fitted or top-dose-only effect, or effect the other way; inactive = no such curve, though single readings can be large or run the other way. The set was probably picked from earlier hits. This is one part of the list.
# Experiment: Confirmation screen for delayed death inhibitors of the malarial parasite plastid, 96 hour incubation; note: nearly all actives have a fitted effect of over 60% in size
# Settings: P. falciparum luciferase growth in erythrocytes; series mostly up to 28.7 µM
# Summary of the method: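 Erythrocytes infected with luciferase-expressing P. falciparum (2% hematocrit, 0.1% parasitemia final) in RPMI 1640 with 0.5% Albumax, exposed to compounds 96 h at 37 C, 5% CO2. Growth inhibition read as decreased luciferase luminescence.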
# Potency is the fitted concentration of half-maximal effect.
row,SMILES,Potency
1,Cc1ccccc1C(=O)N1CCN(c2ccc(NC(=O)c3ccc([N+](=O)[O-])o3)cc2)CC1,6.31 µM (active)
2,COc1ccc(/C=C2\CC/C(=C\c3ccc(OC)c(OC)c3)C2=O)cc1OC,14.1 µM (active)
3,COc1ccc(OC)c(NC(=O)c2nc(S(=O)(=O)Cc3ccccc3)ncc2Cl)c1,inactive
4,Cc1ccc(N2C(=O)N3[C@H](c4ccc(F)cc4)[C@@H]4C(=O)N(C5CCCCC5)C(=O)[C@@H]4[C@]3(Cc3ccccc3)C2=O)cc1,5.62 µM (active)
5,C=CCNC(=O)c1onc(CSc2cccc3ccccc23)c1C(=O)O,inactive
6,O=C(/C=C/c1ccncc1)c1ccc(NC(=O)c2ccccc2F)cc1,12.6 µM (active)
7,CCn1c2ccccc2c2c3ncc4cccn4c3ccc21,14.1 µM (active)
8,CC(C)(C)C(=O)/C(=C\c1cccc([N+](=O)[O-])c1)n1cncn1,10 µM (active)
9,CSc1ccccc1NC(=O)CN1CCN(S(=O)(=O)c2ccccc2[N+](=O)[O-])CC1,12.6 µM (active)
10,O=C(C=C=Nc1ccccc1)C(=O)N=C=Cc1ccccc1,7.94 µM (active)
11,Cc1[nH]c(=O)c(C(=O)/C=C/c2ccccc2)c2c1CCCC2,4.47 µM (active)
12,CN(C)CCn1c(=O)n(Cc2ccco2)c(=O)c2c3c(sc21)CCCCC3,10 µM (active)
13,O=C(NCc1ccccc1)C(c1cccnc1)N(C(=O)c1ccccn1)c1ccccc1F (stereo unspecified),inactive
14,COc1ccc(-c2csc(N3CCN(C(=O)c4ccco4)CC3)n2)cc1,12.6 µM (active)
15,CCOC(=O)C1CCCN(C(=O)c2cc3cc4ccc(OC)cc4nc3o2)C1 (stereo unspecified),7.94 µM (active)
16,O=C(O)c1ccc(O)cc1O,2.51 µM (active)
17,COc1ccc(C)cc1NC(=O)CSCc1ccccc1C,12.6 µM (active)
18,CCOC(=O)c1c(C)nc(C)c(C(=O)OCC)c1-c1ccc(Br)cc1,11.2 µM (active)
19,Cc1nn(C(C)C(=O)NCCC2=CCCCC2)c(=O)c2nn(-c3ccccc3)c(C)c12 (stereo unspecified),11.2 µM (active)
20,Cc1ccc(S(=O)(=O)Nc2cccc3cccnc23)cc1,5.62 µM (active)
21,N#CCc1nc(C(c2ccccc2)c2ccccc2)no1,7.08 µM (active)
22,CCc1ccccc1Nc1nc(N)nc(COC(=O)CCC(=O)c2ccc(F)cc2)n1,2.51 µM (active)

row,SMILES,Potency
1,COC(=O)c1c(-c2ccccc2)csc1NC(=O)c1c(-c2ccccc2)noc1C,14.1 µM (active)
2,CN(c1ccccc1)S(=O)(=O)c1cc(C(=O)N2CCN(c3ncccn3)CC2)ccc1Cl,8.91 µM (active)
3,O=C1c2ccccc2C(=Nc2ccccc2)C1c1cccc(Br)c1 (stereo unspecified),3.98 µM (active)
4,COc1ccccc1CNC(=O)CCCn1nc(C)c2c(C)n(-c3ccccc3)nc2c1=O,12.6 µM (active)
5,CCOc1ccc(/C=C/C(=O)NCCc2ccc(OC)c(OC)c2)cc1,15.8 µM (active)
6,COc1cccc(NC(=O)CSc2nc3n[nH]c(C)c3c(=N)n2-c2cccc(OC)c2)c1,6.31 µM (active)
7,O=C(COC(=O)c1ccc(F)c(S(=O)(=O)N2CCOCC2)c1)Nc1ccc2[nH]c(=O)[nH]c2c1,inactive
8,Cc1cc(=O)oc2c1ccc1oc(/C(=N/O)c3ccccc3)c(C)c12,4.47 µM (active)
9,C[C@H]1[C@@H](OC(=O)CCC(=O)O)OC2OC3(C)CC[C@H]4[C@H](C)CC[C@@H]1[C@@]24OO3 (stereo partly specified),0.0355 µM (active)
10,C=C[C@]1(C)C[C@@H](OC(=O)CSCCN(CC)CC)[C@]2(C)C(C)CC[C@]3(CCC(=O)[C@H]32)[C@@H](C)[C@@H]1O (stereo partly specified),2 µM (active)
11,COc1cc(OC)c(OC)cc1CN1CCN(C(=O)c2cccc3ccccc23)CC1,10 µM (active)
12,Nc1nnnn1/N=C/C(Br)=C/c1ccccc1,12.6 µM (active)
13,Cc1[nH]c(=O)c(C(=O)/C=C/c2ccccc2F)c2c1CCCC2,5.62 µM (active)
14,COc1cc2c(cc1OC)CN(C(=O)c1cccc(S(=O)(=O)N3CCc4ccccc43)c1)CC2,11.2 µM (active)
15,Cn1c(Cc2cccc3ccccc23)nnc1SCc1ccc([N+](=O)[O-])cc1,12.6 µM (active)
16,CCc1ccc(C(=O)NNc2ccc(C)c(Cl)c2)cc1,inactive
17,CN(C)c1ccc(S(=O)(=O)N2CCCCC2)cc1NC(=O)C1=NN(c2ccccc2)C(=O)CC1,3.55 µM (active)
18,CC(=O)c1ccc[n+](CC(=O)NC(C)c2ccccc2)c1 (stereo unspecified),4.47 µM (active)
19,O=C(COC(=O)c1c2c(nc3ccccc13)CCN(Cc1ccccc1)C2)Nc1c(F)cccc1F,5.01 µM (active)
20,CCOC(=O)c1cnc2c(C)c(Cl)ccc2c1NCCCN1CCOCC1,0.282 µM (active)
21,O=C(C[n+]1cc(Br)cc2ccccc21)c1ccccc1,5.01 µM (active)
22,O=C(c1ccccc1Br)N1CCN(c2ccccn2)CC1,inactive

row,SMILES,Potency
1,O=C(NCc1ccccn1)Nc1cc(Cl)ccc1Cl,6.31 µM (active)
2,Cc1c(CN2CCC(CO)(CCOc3ccccc3)CC2)[nH]c2ccc(Cl)cc12,5.62 µM (active)
3,Cc1ccc2c(CN(C)Cc3cccc(F)c3)cc(=O)oc2c1C,12.6 µM (active)
4,CCOC(=O)N1C/C(=C\c2ccccc2)C(=O)/C(=C/c2ccccc2)C1,4.47 µM (active)
5,CCOC(=O)C1CCN(C(=O)CCc2nnc3ccc(NCc4ccco4)nn23)CC1,5.01 µM (active)
6,CCCNC(=O)c1ccc(S(=O)(=O)c2ccc(OC)cc2)c([N+](=O)[O-])c1,5.01 µM (active)
7,COc1ccccc1C1CCCN1Cc1nc(-c2ccc(C)s2)oc1C (stereo unspecified),14.1 µM (active)
8,CCOC(=O)c1c(-c2ccc(C)cc2C)csc1NC(=O)CSc1nnnn1C,3.98 µM (active)
9,COc1ccc(-n2c(=O)/c(=C\c3cccs3)s/c2=C(/C#N)C(=O)N2CCN(C)CC2)cc1,inactive
10,CCC1=C/C(=C/c2sc3ccccc3[n+]2CC)CC(C)(C)C1,0.355 µM (active)
11,CC1(C)Cc2nc(-c3ccccc3)nc(SCC(O)CO)c2CO1 (stereo unspecified),12.6 µM (active)
12,CCOc1ccc(NC(=O)C[n+]2ccc(N(C)C)cc2)cc1,0.501 µM (active)
13,Cc1ccc(NC(=O)c2cc(C(C)(C)C)nn2Cc2ccccc2)cc1,12.6 µM (active)
14,CCC(C)[C@H](NC(=O)NCCCOC(C)C)C(=O)OC (stereo partly specified),inactive
15,CSc1ccc(CNc2cccc3ccccc23)cc1,inactive
16,O=C(N/N=C/c1ccccn1)c1cc([N+](=O)[O-])cc([N+](=O)[O-])c1,3.16 µM (active)
17,CCCNC(=O)C(Cc1ccc(F)cc1)NC(=O)c1ccccc1 (stereo unspecified),6.31 µM (active)
18,O=C(Nc1cccc([N+](=O)[O-])c1)c1ccc2nsnc2c1,inactive
19,Cc1cc(=O)n2nc(N3CCCC(C(=O)NCc4ccc(Cl)cc4)C3)sc2n1 (stereo unspecified),11.2 µM (active)
20,COc1ccc(C2(c3ccc(OC)cc3)NC(=O)N(CC(=O)Nc3ccc(C(N)=O)cc3)C2=O)cc1,3.98 µM (active)
21,O=C(CSc1nc2cc([N+](=O)[O-])ccc2n1-c1ccccc1)NCc1ccc2c(c1)OCO2,11.2 µM (active)
22,C=CCn1c(C)cc(C2=NNC(=NCc3ccccc3)SC2)c1C,14.1 µM (active)

row,SMILES,Potency
1,Cc1ccc(S(=O)(=O)Nc2cc(=O)[nH]c(SCc3ccc(Cl)cc3)n2)cc1,11.2 µM (active)
2,O=C(NC(Cc1ccccc1)c1nc2ccccc2[nH]1)C1CC(=O)N(c2ccc3c(c2)OCCO3)C1 (stereo unspecified),14.1 µM (active)
3,COc1ccc(N(CC(=O)N/N=C/c2cccnc2)S(=O)(=O)c2ccccc2)c(OC)c1,6.31 µM (active)
4,COc1ccc2nc3oc(C(=O)NCc4cccs4)cc3cc2c1,2.24 µM (active)
5,O=C(NC1CCCC1)c1ccc([N+](=O)[O-])s1,10 µM (active)
6,CC1(CCc2ccc3c(c2)OCO3)NCCc2c1[nH]c1ccccc21 (stereo unspecified),7.08 µM (active)
7,Cc1c(Cc2ccccc2)c(=O)oc2cc(OC(C)C(=O)NCC3CCC(C(=O)O)CC3)c(Cl)cc12 (stereo unspecified),10 µM (active)
8,COc1ccc(Cl)cc1NC(=O)c1noc(C)c1[N+](=O)[O-],12.6 µM (active)
9,CCOC(=O)c1cnc2ccccc2c1NCCc1ccc(OC)c(OC)c1,5.01 µM (active)
10,O=C(NCc1cccnc1)/C(=C\c1ccc(-c2cccc(Cl)c2)o1)S(=O)(=O)c1ccccc1,7.94 µM (active)
11,Cc1ccc(NC2=C/C(=N\S(=O)(=O)c3cccs3)c3ccccc3C2=O)c(C)c1,0.0708 µM (active)
12,CC(C)C[C@H](NC(=O)c1[nH]cnc1C(=O)Nc1ccc(CNC(=O)OC(C)(C)C)cc1)C(=O)OC(C)(C)C,4.47 µM (active)
13,CN(c1ccccc1)S(=O)(=O)c1ccc(NC(=O)c2nc(S(C)(=O)=O)ncc2Cl)cc1,inactive
14,CN(CCCNC(=O)c1ccc(CS(=O)c2ccc(Br)cc2)o1)Cc1ccccc1 (stereo unspecified),1.78 µM (active)
15,Cc1cc(C)n2nc(C(=O)N/N=C/c3c4ccccc4cc4ccccc34)nc2n1,4.47 µM (active)
16,Cc1ccc(-c2cc(=O)c3ccc(F)cc3[nH]2)cc1,3.98 µM (active)
17,Cc1cc(C)nc(SCC(=O)c2ccc(C)c(C)c2)n1,12.6 µM (active)
18,CCc1noc(C)c1C(=O)NC1CC(C)(C)Cc2c1cnn2-c1ccccc1 (stereo unspecified),12.6 µM (active)
19,Cc1ccc(OCCn2cc(C(=S)N3CCCC3)c3ccccc32)cc1C,14.1 µM (active)
20,Cc1ccc(S(=O)(=O)N2CCN(C(=O)CCc3c[nH]c4ccccc34)CC2)c(C)c1,14.1 µM (active)

# — PubChem BioAssay AID504848 (National Center for Advancing Translational Sciences (NCATS), 2011)
